Source: PubChem BioAssay (NCI)
This is part of a sample that, as a whole, favours compounds with a hit. Of some 83,000 tested, about 20% had one in any assay.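 The endpoint reported here, percent growth, reads 100 for growth as untreated, 0 for no net growth and -100 for all cells dead.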 Unmarked numbers belong to inactive results. Activity calls are given as the source filed them. Rule for the calls: active = growth percent below 10; inactive = the rest.

test system: NCI-H322M lung; test: NCI-60 one-dose screen, 48 h (100 = growth as untreated, 0 = no growth, -100 = all killed); conditions: 10 µM unless noted

Structure (SMILES) | growth
Cc1cc(CSc2ccc(Cl)cc2)ccc1N | 98.2%
CC(=O)C(CO)C(=O)Nc1ccccc1 (stereo not given) | 85.9%
Cc1nc2ccccc2c(=O)n1-c1cccc(OCc2cn(-c3cccc(O)c3)nn2)c1 | 101%
CCCCCCCCCCN1CC2CCCCC2C1 (stereo not given) | 99.7%
CCCCN(CCC)CCCCCCCCCCN1CCCc2ccccc21 | 99.4%
C/C=C(/C)C(=O)OC1C=C(CO)C(=O)C(OC(=O)/C(C)=C\C)C1C(C)C (stereo not given) | -90.3% (active)
O=C1C(Cl)=C(Nc2ccc(Nc3ccccc3)c(NC3=C(Cl)C(=O)c4ccccc4C3=O)c2)C(=O)c2ccccc21 | 57.3%
CN1CCN(Cc2ccc(NC(=O)c3cncc(C#Cc4c(N)ncc5ccc(F)cc45)c3)cc2C(F)(F)F)CC1 | 27.7%
COc1cccc(CNC(=O)c2cccc(C3CC(=O)c4c(cc(OC)c(OC)c4OC)O3)c2)c1 (stereo not given) | 86.6%
COC(=O)C1CC(=O)N(C(=O)Nc2ccc(Cl)cc2Cl)C1 (stereo not given) | 108%
O=C(/C=C\c1ccc(NCc2ccc(C(=O)O)cc2)cc1)CCl | 97%
CC1(C)NC(=S)NC1=O | 107%
Cc1ccc(C(=O)Nc2ccc(CN3CCN(C)CC3)c(C(F)(F)F)c2)cc1C#Cc1cncc2ncccc12 | -95.8% (active)
COc1ccc(-c2nc(N)n(C(=S)Nc3ccccc3)n2)cc1 | 101%
O=C(O)c1ccc(-c2nn(-c3ccc(C(=O)O)cc3)cc2CNc2ccc(Br)cc2)cc1 | 100%
CCS(=O)(=O)N[C@@H]1O[C@H](COC(C)=O)C(OC(C)=O)[C@H](OC(C)=O)C1OC(C)=O (stereo not given in full) | 115%
CCC(C)(C)c1ccc(OCCCCCCN2CCN(c3ccc(C)c(Cl)c3)CC2)cc1 | 88.3%
Cc1ncc(C(=O)Nc2ccc(CN3CCN(C)CC3)c(C(F)(F)F)c2)cc1C#Cc1c(N)ncc2ccccc12 | -99% (active)

Structure (SMILES) | growth
COc1ccc2cnc(N)c(C#Cc3cc(C(=O)Nc4ccc(CN5CCN(C)CC5)c(C(F)(F)F)c4)cnc3C)c2c1 | 70.3%
COc1ccc(-c2nc(SCC(C)C)nc(Nc3ccc(C(=O)O)cc3)c2C#N)cc1 | 96.9%
CCCCCCCCCCCCCCCCC(=O)O.CCCCCCCCCCCCCCCCCC(=O)O.CCCCCCCCCCCCCCCCCC(=O)O.CCCCCCCCCCCCCCCCCC(=O)O.CCCCCCCCCCCCCCCCCC(=O)O.CO[CH-]OC12COC1CC(O)C1(C)C(O)C(OC(C)O)C3=C(C)C(OC(=O)C(O)C([NH-])c4ccccc4)CC(O)(C(OC(=O)c4ccccc4)C21)C3(C)C.[Cu+].[Zn].[Zn].[Zn].[Zn].[Zn] (stereo not given) | 28.6%
O=C1c2cc([N+](=O)[O-])ccc2-c2cc(Cl)c(NC(=O)C(F)(F)F)cc21 | 103%
CCCNC(=O)Oc1ccc(/C(=C(/C)Cc2ccc(OC)cc2)c2ccc(OCCN3CCCCC3)cc2)cc1 | 81.5%
CC(=O)CCS(=O)c1ccccc1 (stereo not given) | 93.7%
N#CC1=C(N2CCOCC2)NC2c3ccccc3Sc3ccccc3N2C1=N (stereo not given) | 117%
CC(C)(C)OC(=O)N1C/C(=C\c2ccccc2)C(=O)/C(=C/c2ccccc2)C1 | 92.6%
N#Cc1ccc(NC2c3ccccc3CC2O)cc1 (stereo not given) | 114%
CC([C@H]1CCC2C3CCC4C[C@@H](N)CC[C@]4(C)C3CC[C@@]21C)N(C)C (stereo not given in full) | 77.3%
CCN(CC)c1ccc2nc3ccc(N=Nc4ccc(O)cc4)cc3[n+](-c3ccccc3)c2c1 | 95.8%
CC(C)CSc1nc(-c2ccc(F)cc2)c(C#N)c(N2CCCCC2)n1 | 94%
Cc1ccc(C(=O)Nc2ccc(CN3CCN(C)CC3)c(C(F)(F)F)c2)cc1C#Cc1cnc(N)c2ccc(C#N)cc12 | 73.8%
CCCCCN1CCN(C(CC(=O)c2ccccc2)C(=O)c2ccccc2)CC1 (stereo not given) | 101%
COc1ccc2cc(C(C)C(=O)Nc3ccc(S(=O)(=O)Nc4cc(C)on4)cc3)ccc2c1 (stereo not given) | 108%
CN1CCN(Cc2ccc(NC(=O)c3ccc(C#Cc4c(N)ncc5ccc(F)cc45)cc3)cc2C(F)(F)F)CC1 | -49% (active)
CSC1=Nc2c(c(C)c(-c3ccccc3)n2CCCCl)C2=NC(=O)CN12 | 82.1%
